Experimental data taken from PubChem BioAssay (NCI).
About 79,000 compounds went through this panel and 15% of them were active in at least one assay; those are over-represented in the sample as a whole. Unmarked numbers belong to inactive results. Active and inactive are the calls of the source. No stated cut-off is given here; in the data, active means growth inhibition above about 70%; inactive means the rest.

assay: NCI Yeast Anticancer Drug Screen. Data for the mec2-1 strain (AID 157); settings: S. cerevisiae mec2-1 strain, at 50.0 µM, stronger effect = higher value
Summary of the method: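 Test agents were screened against the mec2-1 yeast strain, with defined DNA repair or cell cycle alteration. Growth was scored as inhibition against vehicle-only controls.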

| SMILES | growth inhibition |
| --- | --- |
| COc1ccc(N)cc1OC | 1.35% |
| N.N.N.N.N.O=C([O-])C(=O)[O-].[Co+3].[O-][Cl+3]([O-])([O-])O.[O-][Cl+3]([O-])([O-])[O-] | 11.8% |
| COc1ccc2c(c1)CCC1C2CCC2(C)C1CCC21CCNP(=O)(N(CCCl)CCCl)O1 (stereo not given) | 31.4% |
| NC(=O)CI | 27.1% |
| COc1cc(/C=C2\C(O)C3CCN2CC3)cc(OC)c1OC (stereo not given) | -2.15% |
| FC(F)(F)[S-].FC(F)(F)[S-].[C-]#[O+].[C-]#[O+].[C-]#[O+].[C-]#[O+].[C-]#[O+].[C-]#[O+].[C-]#[O+].[C-]#[O+].[Mn].[Mn] | 99.6% (active) |
| O=C(COc1ccc(Cl)c(Cl)c1)Nc1ccccc1S(=O)(=O)F | -5.35% |
| CN1CC[CH2][Sn]([Cl])([Cl])[CH2]CC1 | -5.9% |
| CN(C)C1OCCO1 | -36.1% |
| CN(C)c1ccc(N=Nc2ccc([As](=O)(O)O)cc2)cc1 | -10.6% |
| CCN1C(=O)C(C)C(=O)N(C)C1=O (stereo not given) | 18.7% |
| COc1cc2c(cc1OC)[C@@H]1C(=O)c3ccc4c(c3O[C@@H]1CO2)C[C@H](C(C)C)O4 | -40.2% |
| C=CCOCC1CO1 (stereo not given) | -5.1% |
| CCN(CC)CC#N | -2.75% |
| CC1(C)N=C(N)N=C(N)N1c1ccc(OCCOc2ccc(S(=O)(=O)F)cc2)cc1 | -14.4% |
| NNC(N)=NCCCC(N)C(=O)O (stereo not given) | -42% |
| C1CC[N-]CC1.C1CC[N-]CC1.[Cl][Pt+2]([Cl])([Cl])[Cl] | -10.3% |
| O=C(CCN1CC=C(c2ccccc2)CC1)c1ccc(F)cc1 | 51.5% |
| C/C(CCl)=N/NC1=NC(C)(CCC2(C)N=C(N/N=C(/C)CCl)SP2(=O)NC23CC4CC(CC(C4)C2)C3)P(=O)(NC23CC4CC(CC(C4)C2)C3)S1 (stereo not given) | 1.15% |
| N/C(=N\NS(=O)(=O)c1ccccc1)N[N+](=O)[O-] | 21.7% |

| SMILES | growth inhibition |
| --- | --- |
| Nc1nc(CC(N)C(=O)O)c[se]1 (stereo not given) | 28.4% |
| Cc1ccc([Se][Se]c2ccc(C)cc2)cc1 | 10.7% |
| CCCOC(=O)c1ccccc1N | -1.25% |
| O=c1[nH]c2ccccc2c(=O)n1-c1ccco1 | -13.5% |
| CO[C@H]1C[C@H](O[C@H]2CC[C@@]3(C)[C@H](CC[C@@H]4[C@@H]3CC[C@]3(C)[C@@H](C5=CC(=O)OC5)CC[C@]43O)C2)O[C@H](C)[C@H]1O | 5.95% |
| O=C(O)C(CP(=O)(O)O)=C(Cl)Cl | 12.3% |
| Nc1ccc([As](=O)(O)O)cc1C(=O)O | -18.8% |
| ClCCN(CCCl)c1cc(Cl)ccc1Oc1ccccc1 | -4.3% |
| O=c1c(O)c(-c2ccccc2)oc2ccccc12 | 14.8% |
| O=C(Nc1c(O)[nH]c(=S)[nH]c1=O)c1ccccn1 | -14.7% |
| CCN1CCOC(CC)(c2cc(Cl)cc(Cl)c2Cl)C1 (stereo not given) | 20.4% |
| NC(N)=N/N=C/c1ccc(Cl)c(Cl)c1 | -3.15% |
| COc1cc(/C=C(\C)[N+](=O)[O-])cc(OC)c1 | 16.1% |
| CCOc1cc(CCNC)c2c(ccc3ccc(OC)c(O)c32)c1OC | -0.4% |
| Oc1cc(N2CC2)c(O)cc1N1CC1 | 13.9% |
| O=C1NC(=S)NC(=O)C1=Cc1ccco1 | -19.9% |
| PCc1ccccc1.[Cl][Hg][Cl] | 12.7% |
| O=C(Cl)OC1CS(=O)(=O)CC1O (stereo not given) | 1% |
| BrCCCBr | 5.8% |
| CN1CCN(C)C12C=c1ccccc1=CC21CC1 | -15.9% |

assay: NCI Yeast Anticancer Drug Screen. Data for the sgs1 mgt1 strain (AID 161);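 further: 0% = growth of cultures given vehicle only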; settings: S. cerevisiae sgs1 mgt1 strain, at 50.0 µM, stronger effect = higher value
Summary of the method: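 Mutant yeast exposed to compound; growth scored against vehicle-only wells.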

| SMILES | growth inhibition |
| --- | --- |
| COc1ccc(N)cc1OC | -4.8% |
| N.N.N.N.N.O=C([O-])C(=O)[O-].[Co+3].[O-][Cl+3]([O-])([O-])O.[O-][Cl+3]([O-])([O-])[O-] | -22.9% |
| COc1ccc2c(c1)CCC1C2CCC2(C)C1CCC21CCNP(=O)(N(CCCl)CCCl)O1 (stereo not given) | 72.2% (active) |
| NC(=O)CI | 38.1% |
| COc1cc(/C=C2\C(O)C3CCN2CC3)cc(OC)c1OC (stereo not given) | -5.6% |
| FC(F)(F)[S-].FC(F)(F)[S-].[C-]#[O+].[C-]#[O+].[C-]#[O+].[C-]#[O+].[C-]#[O+].[C-]#[O+].[C-]#[O+].[C-]#[O+].[Mn].[Mn] | 99.7% (active) |
| O=C(COc1ccc(Cl)c(Cl)c1)Nc1ccccc1S(=O)(=O)F | -3.8% |
| CN1CC[CH2][Sn]([Cl])([Cl])[CH2]CC1 | 1.15% |
| CN(C)C1OCCO1 | -11% |
| CN(C)c1ccc(N=Nc2ccc([As](=O)(O)O)cc2)cc1 | -11.8% |
| CCN1C(=O)C(C)C(=O)N(C)C1=O (stereo not given) | 0.9% |
| COc1cc2c(cc1OC)[C@@H]1C(=O)c3ccc4c(c3O[C@@H]1CO2)C[C@H](C(C)C)O4 | -1.45% |
| C=CCOCC1CO1 (stereo not given) | 11.1% |
| CCN(CC)CC#N | -6.4% |
| CC1(C)N=C(N)N=C(N)N1c1ccc(OCCOc2ccc(S(=O)(=O)F)cc2)cc1 | -2.05% |
| NNC(N)=NCCCC(N)C(=O)O (stereo not given) | -34.3% |
| C1CC[N-]CC1.C1CC[N-]CC1.[Cl][Pt+2]([Cl])([Cl])[Cl] | 7.8% |
| O=C(CCN1CC=C(c2ccccc2)CC1)c1ccc(F)cc1 | 88.6% (active) |
| C/C(CCl)=N/NC1=NC(C)(CCC2(C)N=C(N/N=C(/C)CCl)SP2(=O)NC23CC4CC(CC(C4)C2)C3)P(=O)(NC23CC4CC(CC(C4)C2)C3)S1 (stereo not given) | 16.8% |
| N/C(=N\NS(=O)(=O)c1ccccc1)N[N+](=O)[O-] | 7.05% |

| SMILES | growth inhibition |
| --- | --- |
| Nc1nc(CC(N)C(=O)O)c[se]1 (stereo not given) | 21.1% |
| Cc1ccc([Se][Se]c2ccc(C)cc2)cc1 | 35.6% |
| CCCOC(=O)c1ccccc1N | -1.55% |
| O=c1[nH]c2ccccc2c(=O)n1-c1ccco1 | -9% |
| CO[C@H]1C[C@H](O[C@H]2CC[C@@]3(C)[C@H](CC[C@@H]4[C@@H]3CC[C@]3(C)[C@@H](C5=CC(=O)OC5)CC[C@]43O)C2)O[C@H](C)[C@H]1O | 17.8% |
| O=C(O)C(CP(=O)(O)O)=C(Cl)Cl | -13.9% |
| Nc1ccc([As](=O)(O)O)cc1C(=O)O | -6.7% |
| ClCCN(CCCl)c1cc(Cl)ccc1Oc1ccccc1 | 1.25% |
| O=c1c(O)c(-c2ccccc2)oc2ccccc12 | 35.5% |
| O=C(Nc1c(O)[nH]c(=S)[nH]c1=O)c1ccccn1 | -3.75% |
| CCN1CCOC(CC)(c2cc(Cl)cc(Cl)c2Cl)C1 (stereo not given) | 8.4% |
| NC(N)=N/N=C/c1ccc(Cl)c(Cl)c1 | -8.2% |
| COc1cc(/C=C(\C)[N+](=O)[O-])cc(OC)c1 | 34% |
| CCOc1cc(CCNC)c2c(ccc3ccc(OC)c(O)c32)c1OC | 4.75% |
| Oc1cc(N2CC2)c(O)cc1N1CC1 | 11.2% |
| O=C1NC(=S)NC(=O)C1=Cc1ccco1 | -17% |
| PCc1ccccc1.[Cl][Hg][Cl] | 14.2% |
| O=C(Cl)OC1CS(=O)(=O)CC1O (stereo not given) | -2.5% |
| BrCCCBr | 14.4% |
| CN1CCN(C)C12C=c1ccccc1=CC21CC1 | -45.6% |
